Potency and affinity values are given separately. The source made the active and inactive calls.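 The calls were made as follows: active = fitted half-maximal dose no more than twice the top valid tested dose, for compounds that lower signal; inconclusive = fit invalid, or curve flat with activity between -70 and -30; inactive = potency past limit, curve flat within ±30, or signal increasing.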
These compounds were tested against NAD-dependent protein deacylase sirtuin-5, mitochondrial (Homo sapiens) (UniProt Q9NXA8) (assay: blockers of sirtuin-5 peptide desuccinylation – biochemical, fluorescence imaging, cherry-pick, set 6, dose response (AID 720597;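 also: lower AMC signal can also come from blocking the trypsin step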)). Settings: Purified SirT5, succinyl-peptide-AMC/trypsin fluorescence; series mostly up to 15 µM.
Sequence of NAD-dependent protein deacylase sirtuin-5, mitochondrial (Homo sapiens) (Q9NXA8 whole entry, looked up): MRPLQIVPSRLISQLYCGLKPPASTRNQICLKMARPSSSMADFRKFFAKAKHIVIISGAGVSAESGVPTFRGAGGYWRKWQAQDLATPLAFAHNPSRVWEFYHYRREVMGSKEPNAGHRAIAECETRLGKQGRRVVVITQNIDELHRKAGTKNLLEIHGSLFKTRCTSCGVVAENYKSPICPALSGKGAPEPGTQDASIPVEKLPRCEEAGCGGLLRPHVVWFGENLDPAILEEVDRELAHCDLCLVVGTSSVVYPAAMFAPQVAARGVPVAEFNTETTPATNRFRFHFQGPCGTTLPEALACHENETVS

outcome, inactive:
CC(C)CC#Cc1ccc2c(c1)O[C@@H](CN(C)C(=O)C1CCCCC1)[C@@H](C)CN([C@H](C)CO)S2(=O)=O
C[C@@H](O)C#Cc1ccc2c(c1)O[C@H](CN(C)Cc1ccc(-c3ccccc3)cc1)[C@@H](C)CN([C@@H](C)CO)S2(=O)=O
COc1ccc(S(=O)(=O)Nc2ccc3c(c2)C(=O)N([C@@H](C)CO)C[C@@H](C)[C@@H](CN(C)Cc2ccc(C(F)(F)F)cc2)OCCCC[C@H](C)O3)cc1
COc1ccccc1S(=O)(=O)N(C)C[C@@H]1Oc2cc(C#CCC(C)C)ccc2S(=O)(=O)N([C@H](C)CO)C[C@H]1C
Cc1noc(C)c1NC(=O)Nc1cccc2c1O[C@H](CN(C)Cc1ccc(Oc3ccccc3)cc1)[C@@H](C)CN([C@H](C)CO)C2=O
O=C(Nc1cc(F)ccc1F)N1CC(=O)N2[C@H](CO)[C@@H](c3ccc(C#CC4CCCCC4)cc3)[C@@H]2C1
CCCC#Cc1ccc2c(c1)O[C@@H](CN(C)C(=O)c1ccccc1F)[C@@H](C)CN([C@@H](C)CO)S2(=O)=O
O=C(C[C@@H]1C[C@H]2c3cc(NC(=O)Nc4ccccc4F)ccc3O[C@H]2[C@H](CO)O1)NCC1CC1
COc1cccc(CN2[C@H](CO)[C@@H](c3ccccc3)C23CN(C(=O)C2CCC2)C3)c1
CC(C)C#Cc1cnc2c(c1)C(=O)N([C@@H](C)CO)C[C@@H](C)[C@H](CN(C)C(=O)CN1CCOCC1)O2
C[C@H](CO)N1C[C@H](C)[C@@H](CN(C)C(=O)Nc2ccc(C(F)(F)F)cc2)OCCCC[C@H](C)Oc2ccc(NS(=O)(=O)c3ccc(Cl)cc3)cc2C1=O
COCC(=O)N1C[C@@H](C)[C@@H](OC)CN(C)C(=O)c2ccc(NC(=O)c3cc(C)on3)cc2OC[C@@H]1C
C[C@H](CO)N1C[C@H](C)[C@H](CN(C)Cc2cccc(C(F)(F)F)c2)OCc2ccccc2-c2ccccc2C1=O
Cc1ccccc1-c1ccc([C@H]2[C@H](CO)N3CCCCN(S(=O)(=O)c4ccc(F)cc4)C[C@@H]23)cc1
COc1ccc(NC(=O)N(C)C[C@@H]2Oc3ccc(NS(=O)(=O)c4ccc(F)cc4)cc3C(=O)N([C@@H](C)CO)C[C@@H]2C)cc1
C[C@@H]1CCCCO[C@H](CN(C)C(=O)Nc2ccc(C(F)(F)F)cc2)[C@H](C)CN([C@@H](C)CO)C(=O)c2cc(NS(=O)(=O)c3ccc(Cl)cc3)ccc2O1
Cc1cc(C(=O)Nc2cccc3c2O[C@@H](CN(C)Cc2ccc(Oc4ccccc4)cc2)[C@H](C)CN([C@H](C)CO)C3=O)n(C)n1
CNC[C@@H]1Oc2ccc(NC(=O)Nc3ccc(F)cc3)cc2CC(=O)N([C@@H](C)CO)C[C@@H]1C
CN(C)C(=O)c1cccc(-c2ccc([C@@H]3[C@H]4CN(S(C)(=O)=O)CCCCN4[C@H]3CO)cc2)c1
C[C@H]1CN([C@@H](C)CO)C(=O)c2ccccc2-c2ccccc2CO[C@@H]1CN(C)Cc1ccc(C(F)(F)F)cc1
CC(C)CC#Cc1ccc2c(c1)O[C@@H](CN(C)C(=O)Nc1ccccc1F)[C@@H](C)CN([C@@H](C)CO)S2(=O)=O
CCCC(=O)Nc1ccc2c(c1)OC[C@@H](C)N(Cc1ccccc1)C[C@H](C)[C@H](OC)CN(C)C2=O
COc1cccc(S(=O)(=O)N(C)C[C@H]2Oc3cc(C4=CCCC4)ccc3S(=O)(=O)N([C@@H](C)CO)C[C@H]2C)c1
C[C@@H]1CN([C@@H](C)CO)C(=O)c2c(c3ccccc3n2C)-c2ccccc2CO[C@@H]1CN(C)Cc1cccc(O)c1
C[C@@H]1CN([C@@H](C)CO)S(=O)(=O)c2ccc(C#Cc3ccccc3F)cc2O[C@@H]1CN(C)C(=O)c1ccc2c(c1)OCO2
O=C(c1ccc2c(c1)OCO2)N1CC(=O)N2[C@H](CO)[C@H](c3ccc(C#CCC4CCCC4)cc3)[C@@H]2C1
O=C(CCN1CCCCC1)N[C@H]1CC[C@H](CC(=O)N2CCC(Cc3ccccc3)CC2)O[C@H]1CO
COc1cccc(NC(=O)N2CC(=O)N3[C@@H](CO)[C@H](c4ccc(C#CCC5CCCC5)cc4)[C@@H]3C2)c1
COCC(=O)N1[C@H](CO)[C@@H](c2ccccc2)C12CN(Cc1cc(F)ccc1F)C2

From PubChem BioAssay AID720597 (Broad Institute, 2013)
